In article PMC7862700, “An all-to-all approach to the identification of sequence-specific readers for epigenetic DNA modifications on cytosine”:

What was measured:
Test in all cases: DAPPL (digital affinity profiling via proximity ligation, sequencing); 10 mM Tris-HCl pH 7.5, 50 mM NaCl, 1 mM DTT, 4% glycerol, room temperature, 30 min; GST-TFs on glutathione beads, 16-mer random dsDNA library, 0.1% formaldehyde crosslink after washing; high values mean tight binding
Details in all cases: protein: recombinant; tags: N-terminal GST; dsDNA, one strand shown
[1] = target: T1, FLI1 (Homo sapiens, UniProt Q01543 1-452)
T1 sequence: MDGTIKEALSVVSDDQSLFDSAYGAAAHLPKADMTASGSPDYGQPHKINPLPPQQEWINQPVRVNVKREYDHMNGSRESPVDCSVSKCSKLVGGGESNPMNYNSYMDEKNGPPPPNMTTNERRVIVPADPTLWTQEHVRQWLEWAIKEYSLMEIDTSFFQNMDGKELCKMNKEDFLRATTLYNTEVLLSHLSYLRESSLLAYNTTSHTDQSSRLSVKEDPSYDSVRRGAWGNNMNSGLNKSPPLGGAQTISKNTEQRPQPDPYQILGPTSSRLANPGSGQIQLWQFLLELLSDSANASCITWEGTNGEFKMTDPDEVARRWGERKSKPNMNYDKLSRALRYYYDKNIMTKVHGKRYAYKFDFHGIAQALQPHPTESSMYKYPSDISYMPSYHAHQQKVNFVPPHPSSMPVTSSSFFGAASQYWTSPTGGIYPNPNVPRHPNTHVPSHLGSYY
Outline: (§1)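 GST fusions of human transcription factors were expressed in yeast and captured with glutathione beads. Once given DNA barcodes and pooled alongside a tag-only sample, they were incubated for 30 min at room temperature with 200 nmole of a random double-stranded 16-mer DNA library in Tris/NaCl/DTT/glycerol buffer, then washed, crosslinked (0.1% formaldehyde), proximity-ligated, PCR-amplified and sequenced on an Illumina NextSeq500. The binding signal of each hexamer is its read frequency for a factor divided by its frequency for the tag-only sample.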

[2] = target: T2, ELK1 (Homo sapiens, UniProt P19419 1-428)
T2 sequence: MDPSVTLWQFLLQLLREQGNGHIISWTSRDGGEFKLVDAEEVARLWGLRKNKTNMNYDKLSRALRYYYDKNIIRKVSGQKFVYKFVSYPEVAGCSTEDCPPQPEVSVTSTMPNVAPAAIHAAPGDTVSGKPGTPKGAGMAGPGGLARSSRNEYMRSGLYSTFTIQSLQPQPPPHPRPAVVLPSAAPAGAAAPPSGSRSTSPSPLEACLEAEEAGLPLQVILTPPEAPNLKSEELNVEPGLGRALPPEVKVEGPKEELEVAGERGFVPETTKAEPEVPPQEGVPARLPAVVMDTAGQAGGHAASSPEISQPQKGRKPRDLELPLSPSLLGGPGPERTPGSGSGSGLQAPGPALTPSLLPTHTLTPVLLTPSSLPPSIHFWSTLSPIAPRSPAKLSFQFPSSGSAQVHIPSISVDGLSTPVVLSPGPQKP
Outline: as §1

[3] = target: T3, GABPA (Homo sapiens, UniProt Q06546 1-454)
T3 sequence: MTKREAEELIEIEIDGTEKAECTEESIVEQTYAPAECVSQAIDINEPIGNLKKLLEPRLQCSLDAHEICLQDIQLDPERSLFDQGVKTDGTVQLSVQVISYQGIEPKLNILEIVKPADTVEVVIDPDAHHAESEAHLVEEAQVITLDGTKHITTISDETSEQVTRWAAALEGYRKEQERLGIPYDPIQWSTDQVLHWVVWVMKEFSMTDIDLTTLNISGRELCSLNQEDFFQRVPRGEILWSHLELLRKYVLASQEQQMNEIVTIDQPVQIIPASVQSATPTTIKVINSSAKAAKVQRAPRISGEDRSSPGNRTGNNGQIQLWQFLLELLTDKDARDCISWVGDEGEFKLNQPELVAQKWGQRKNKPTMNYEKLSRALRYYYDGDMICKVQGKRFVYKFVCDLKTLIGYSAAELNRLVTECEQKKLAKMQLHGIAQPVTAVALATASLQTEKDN
Outline: as §1

[4] = target: T4, ERG (Homo sapiens, UniProt P11308 1-479)
T4 sequence: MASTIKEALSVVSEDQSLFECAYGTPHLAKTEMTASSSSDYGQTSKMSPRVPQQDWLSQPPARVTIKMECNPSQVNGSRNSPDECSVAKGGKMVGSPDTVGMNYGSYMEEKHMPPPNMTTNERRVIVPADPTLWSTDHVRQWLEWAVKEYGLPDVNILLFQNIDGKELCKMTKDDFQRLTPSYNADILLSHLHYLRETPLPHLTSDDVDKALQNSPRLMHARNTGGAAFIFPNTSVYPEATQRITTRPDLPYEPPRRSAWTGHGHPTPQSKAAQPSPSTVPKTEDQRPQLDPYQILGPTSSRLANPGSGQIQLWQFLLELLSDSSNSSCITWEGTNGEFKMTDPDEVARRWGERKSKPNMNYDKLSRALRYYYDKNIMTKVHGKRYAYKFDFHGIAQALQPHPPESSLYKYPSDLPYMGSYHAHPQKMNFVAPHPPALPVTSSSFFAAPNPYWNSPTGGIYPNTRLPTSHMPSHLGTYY
Outline: as §1

[5] = target: ELF1 (Homo sapiens, UniProt P32519 1-619)
Sequence of ELF1 (P32519 whole entry): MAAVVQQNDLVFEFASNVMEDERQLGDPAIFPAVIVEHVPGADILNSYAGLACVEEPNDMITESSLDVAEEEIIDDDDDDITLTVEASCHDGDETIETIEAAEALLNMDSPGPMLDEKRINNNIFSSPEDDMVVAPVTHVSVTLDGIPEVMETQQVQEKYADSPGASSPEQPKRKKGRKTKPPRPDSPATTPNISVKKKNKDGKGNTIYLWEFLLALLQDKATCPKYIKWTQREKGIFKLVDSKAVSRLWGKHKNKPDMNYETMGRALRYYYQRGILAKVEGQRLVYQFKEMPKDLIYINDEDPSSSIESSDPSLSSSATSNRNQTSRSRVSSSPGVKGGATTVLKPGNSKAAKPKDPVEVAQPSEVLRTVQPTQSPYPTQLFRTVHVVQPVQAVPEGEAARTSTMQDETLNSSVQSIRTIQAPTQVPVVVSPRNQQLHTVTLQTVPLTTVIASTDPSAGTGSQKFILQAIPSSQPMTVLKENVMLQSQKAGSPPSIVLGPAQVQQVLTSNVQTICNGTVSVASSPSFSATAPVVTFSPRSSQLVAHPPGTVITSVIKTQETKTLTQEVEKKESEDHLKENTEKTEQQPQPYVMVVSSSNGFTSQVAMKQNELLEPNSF
Outline: as §1

[6] = target: T5, EHF (Homo sapiens, UniProt Q9NZC4 1-300)
T5 sequence: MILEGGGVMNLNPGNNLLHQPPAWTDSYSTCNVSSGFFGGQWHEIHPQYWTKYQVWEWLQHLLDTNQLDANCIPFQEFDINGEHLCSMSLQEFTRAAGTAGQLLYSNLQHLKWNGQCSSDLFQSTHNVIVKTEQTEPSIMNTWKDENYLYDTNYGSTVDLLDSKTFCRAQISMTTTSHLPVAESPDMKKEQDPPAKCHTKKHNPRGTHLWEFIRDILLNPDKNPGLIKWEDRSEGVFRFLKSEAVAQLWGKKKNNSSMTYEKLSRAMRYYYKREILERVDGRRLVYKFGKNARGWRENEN
Outline: as §1

[7] = target: SPI1 (Homo sapiens, UniProt P17947 1-270)
Outline: as §1

[8] = target: SPIB (Homo sapiens, UniProt Q01892 1-262)
Sequence of SPIB (Q01892 whole entry): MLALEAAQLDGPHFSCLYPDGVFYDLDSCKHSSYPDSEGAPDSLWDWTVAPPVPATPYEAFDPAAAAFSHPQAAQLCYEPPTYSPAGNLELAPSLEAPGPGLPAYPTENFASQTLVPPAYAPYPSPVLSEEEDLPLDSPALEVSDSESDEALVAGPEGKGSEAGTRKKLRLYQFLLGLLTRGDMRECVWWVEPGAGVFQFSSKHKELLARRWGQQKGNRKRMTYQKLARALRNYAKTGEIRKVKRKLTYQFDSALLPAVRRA
Outline: as §1

[9] = target: T6, ELK3 (Homo sapiens, UniProt P41970 1-407)
T6 sequence: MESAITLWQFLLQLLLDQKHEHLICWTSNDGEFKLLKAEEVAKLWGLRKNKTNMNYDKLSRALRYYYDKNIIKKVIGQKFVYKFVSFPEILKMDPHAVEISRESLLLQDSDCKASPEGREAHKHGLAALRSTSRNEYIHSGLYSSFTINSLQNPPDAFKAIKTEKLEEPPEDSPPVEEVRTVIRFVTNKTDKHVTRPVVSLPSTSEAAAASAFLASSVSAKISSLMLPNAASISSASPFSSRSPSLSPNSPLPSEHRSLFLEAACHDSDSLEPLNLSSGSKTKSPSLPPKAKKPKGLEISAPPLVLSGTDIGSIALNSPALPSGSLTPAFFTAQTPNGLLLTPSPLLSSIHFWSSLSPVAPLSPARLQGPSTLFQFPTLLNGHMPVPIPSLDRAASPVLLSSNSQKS
Outline: as §1

[10] = target: T7, FEV (Homo sapiens, UniProt Q99581 1-238)
T7 sequence: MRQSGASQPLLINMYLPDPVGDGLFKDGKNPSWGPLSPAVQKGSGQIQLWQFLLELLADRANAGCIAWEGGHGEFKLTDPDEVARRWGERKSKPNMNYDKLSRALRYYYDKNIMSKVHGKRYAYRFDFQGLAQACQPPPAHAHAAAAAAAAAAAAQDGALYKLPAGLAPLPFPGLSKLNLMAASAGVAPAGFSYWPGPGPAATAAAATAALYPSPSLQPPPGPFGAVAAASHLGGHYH
Outline: as §1

[11] = target: ETV5 (Homo sapiens, UniProt P41161 1-510)
Sequence of ETV5 (P41161 whole entry): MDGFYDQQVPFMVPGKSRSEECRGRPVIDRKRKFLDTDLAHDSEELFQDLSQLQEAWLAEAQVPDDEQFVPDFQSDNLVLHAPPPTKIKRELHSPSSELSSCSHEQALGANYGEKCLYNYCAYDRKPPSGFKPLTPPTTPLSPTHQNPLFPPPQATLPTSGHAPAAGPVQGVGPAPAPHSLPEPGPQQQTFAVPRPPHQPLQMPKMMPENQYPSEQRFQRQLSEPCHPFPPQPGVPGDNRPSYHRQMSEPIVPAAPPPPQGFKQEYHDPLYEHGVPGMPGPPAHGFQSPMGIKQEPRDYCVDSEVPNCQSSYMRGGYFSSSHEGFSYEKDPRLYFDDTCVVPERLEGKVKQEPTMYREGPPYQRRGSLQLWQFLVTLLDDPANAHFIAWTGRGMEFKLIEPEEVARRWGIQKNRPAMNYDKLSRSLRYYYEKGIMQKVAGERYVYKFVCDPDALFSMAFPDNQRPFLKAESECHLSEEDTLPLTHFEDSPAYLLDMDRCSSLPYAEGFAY
Outline: as §1

[12] = target: ELF4 (Homo sapiens, UniProt Q99607 1-663)
Sequence of ELF4 (Q99607 whole entry): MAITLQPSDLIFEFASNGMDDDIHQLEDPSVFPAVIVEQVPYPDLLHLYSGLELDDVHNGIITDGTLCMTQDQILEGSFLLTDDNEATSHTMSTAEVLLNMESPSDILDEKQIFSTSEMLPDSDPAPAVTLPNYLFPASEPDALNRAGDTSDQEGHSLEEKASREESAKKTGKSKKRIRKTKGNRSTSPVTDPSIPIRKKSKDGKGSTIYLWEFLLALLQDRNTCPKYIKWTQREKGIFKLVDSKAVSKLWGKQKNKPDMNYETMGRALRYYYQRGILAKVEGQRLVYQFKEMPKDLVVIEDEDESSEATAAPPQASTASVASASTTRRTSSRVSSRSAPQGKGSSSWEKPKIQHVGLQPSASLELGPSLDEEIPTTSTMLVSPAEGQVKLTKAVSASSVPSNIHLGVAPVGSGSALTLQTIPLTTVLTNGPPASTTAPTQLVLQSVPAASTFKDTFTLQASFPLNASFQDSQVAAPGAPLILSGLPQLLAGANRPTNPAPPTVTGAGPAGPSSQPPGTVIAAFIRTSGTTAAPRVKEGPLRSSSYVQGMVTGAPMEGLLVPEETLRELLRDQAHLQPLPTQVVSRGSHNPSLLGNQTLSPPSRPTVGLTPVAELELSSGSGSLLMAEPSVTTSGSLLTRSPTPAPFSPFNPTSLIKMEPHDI
Outline: as §1

[13] = target: ETV1 (Homo sapiens, UniProt P50549 1-477)
Sequence of ETV1 (P50549 whole entry): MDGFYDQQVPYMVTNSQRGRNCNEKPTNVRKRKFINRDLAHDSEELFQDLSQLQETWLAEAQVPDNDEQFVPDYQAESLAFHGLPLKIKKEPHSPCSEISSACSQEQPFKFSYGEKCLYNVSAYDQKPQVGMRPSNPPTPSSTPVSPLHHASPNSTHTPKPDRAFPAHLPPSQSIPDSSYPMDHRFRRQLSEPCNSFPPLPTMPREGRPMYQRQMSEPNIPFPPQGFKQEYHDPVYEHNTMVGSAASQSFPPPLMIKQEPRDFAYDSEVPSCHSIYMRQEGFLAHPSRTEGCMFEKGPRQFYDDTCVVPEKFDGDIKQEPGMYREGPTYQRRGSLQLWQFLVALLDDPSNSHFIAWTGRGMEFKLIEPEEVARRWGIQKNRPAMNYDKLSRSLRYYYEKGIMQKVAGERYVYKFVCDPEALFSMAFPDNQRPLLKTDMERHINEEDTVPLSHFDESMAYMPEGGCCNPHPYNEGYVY
Outline: as §1

[14] = target: T8, ERF (Homo sapiens, UniProt P50548 1-548)
T8 sequence: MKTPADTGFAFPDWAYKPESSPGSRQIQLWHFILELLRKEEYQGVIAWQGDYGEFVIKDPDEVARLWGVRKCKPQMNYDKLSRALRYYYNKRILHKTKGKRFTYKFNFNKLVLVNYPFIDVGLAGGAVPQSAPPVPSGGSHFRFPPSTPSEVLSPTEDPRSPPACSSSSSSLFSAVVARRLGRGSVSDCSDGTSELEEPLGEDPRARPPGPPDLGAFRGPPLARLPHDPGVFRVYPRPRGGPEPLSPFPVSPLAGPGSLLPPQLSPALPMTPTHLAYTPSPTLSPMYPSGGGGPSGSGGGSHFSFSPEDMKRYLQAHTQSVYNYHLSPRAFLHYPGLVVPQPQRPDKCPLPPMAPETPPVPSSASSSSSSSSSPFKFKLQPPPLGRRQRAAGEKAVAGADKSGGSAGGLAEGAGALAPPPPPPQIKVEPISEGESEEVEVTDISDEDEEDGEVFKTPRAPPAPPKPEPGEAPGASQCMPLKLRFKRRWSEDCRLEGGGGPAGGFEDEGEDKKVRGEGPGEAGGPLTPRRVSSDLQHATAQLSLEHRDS
Outline: as §1

[15] = target: T9, ETV3L (Homo sapiens, UniProt Q6ZN32 1-361)
T9 sequence: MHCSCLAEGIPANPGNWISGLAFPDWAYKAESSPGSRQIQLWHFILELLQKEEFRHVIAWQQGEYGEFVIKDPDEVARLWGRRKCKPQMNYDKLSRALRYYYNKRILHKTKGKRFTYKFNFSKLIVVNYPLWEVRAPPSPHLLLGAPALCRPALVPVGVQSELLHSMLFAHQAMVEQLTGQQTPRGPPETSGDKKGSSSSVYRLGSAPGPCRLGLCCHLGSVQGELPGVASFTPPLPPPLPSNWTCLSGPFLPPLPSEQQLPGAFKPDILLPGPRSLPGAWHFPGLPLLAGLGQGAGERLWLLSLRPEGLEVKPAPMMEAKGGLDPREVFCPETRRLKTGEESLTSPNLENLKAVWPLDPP
Outline: as §1

[16] = target: T10, ETS2 (Homo sapiens, UniProt P15036 1-469)
T10 sequence: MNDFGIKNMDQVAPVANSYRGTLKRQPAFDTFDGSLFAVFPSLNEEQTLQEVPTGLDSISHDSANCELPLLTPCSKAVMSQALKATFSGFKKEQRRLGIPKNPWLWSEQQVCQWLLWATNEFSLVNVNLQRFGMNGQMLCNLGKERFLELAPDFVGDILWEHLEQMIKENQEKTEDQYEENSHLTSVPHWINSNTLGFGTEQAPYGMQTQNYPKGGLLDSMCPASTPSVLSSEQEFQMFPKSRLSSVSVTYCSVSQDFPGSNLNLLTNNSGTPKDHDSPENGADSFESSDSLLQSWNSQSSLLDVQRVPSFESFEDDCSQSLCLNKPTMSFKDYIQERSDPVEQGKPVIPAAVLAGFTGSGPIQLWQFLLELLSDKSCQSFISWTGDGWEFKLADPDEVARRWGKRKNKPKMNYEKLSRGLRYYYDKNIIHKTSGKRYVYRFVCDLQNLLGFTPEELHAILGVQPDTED
Outline: as §1

[17] = target: T11, ELF5 (Homo sapiens, UniProt Q9UKW6-2 1-255)
T11 sequence: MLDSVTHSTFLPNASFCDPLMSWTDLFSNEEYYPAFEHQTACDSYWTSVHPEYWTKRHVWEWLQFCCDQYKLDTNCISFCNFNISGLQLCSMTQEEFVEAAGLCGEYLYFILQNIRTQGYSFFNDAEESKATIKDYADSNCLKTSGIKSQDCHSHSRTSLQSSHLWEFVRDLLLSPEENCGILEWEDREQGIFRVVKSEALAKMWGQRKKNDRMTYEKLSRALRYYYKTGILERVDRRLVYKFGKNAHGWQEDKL
Outline: as §1

[18] = target: T12, ETV3 (Homo sapiens, UniProt P41162-2 1-143)
T12 sequence: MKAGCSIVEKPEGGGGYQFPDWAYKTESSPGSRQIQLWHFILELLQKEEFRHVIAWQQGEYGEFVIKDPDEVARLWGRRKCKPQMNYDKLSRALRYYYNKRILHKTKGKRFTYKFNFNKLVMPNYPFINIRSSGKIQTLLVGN
Outline: as §1

[19] = target: ETV6 (Homo sapiens, UniProt P41212 1-452)
Sequence of ETV6 (P41212 whole entry): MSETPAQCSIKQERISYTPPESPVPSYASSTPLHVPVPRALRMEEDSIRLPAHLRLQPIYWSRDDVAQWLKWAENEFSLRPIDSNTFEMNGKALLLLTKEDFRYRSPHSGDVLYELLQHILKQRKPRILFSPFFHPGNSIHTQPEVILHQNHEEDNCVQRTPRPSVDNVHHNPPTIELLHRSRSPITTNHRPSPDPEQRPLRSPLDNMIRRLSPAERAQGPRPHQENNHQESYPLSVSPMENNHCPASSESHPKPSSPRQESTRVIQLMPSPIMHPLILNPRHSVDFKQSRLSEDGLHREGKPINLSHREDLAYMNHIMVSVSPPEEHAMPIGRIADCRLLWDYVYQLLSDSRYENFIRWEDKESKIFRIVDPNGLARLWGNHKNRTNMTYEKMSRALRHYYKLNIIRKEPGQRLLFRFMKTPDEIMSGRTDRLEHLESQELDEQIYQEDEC
Outline: as §1

Sequence | binding signal [1] | binding signal [2] | binding signal [3] | binding signal [4] | binding signal [5] | binding signal [6] | binding signal [7] | binding signal [8] | binding signal [9] | binding signal [10] | binding signal [11] | binding signal [12] | binding signal [13] | binding signal [14] | binding signal [15] | binding signal [16] | binding signal [17] | binding signal [18] | binding signal [19]
GCCTGC | 1.03 fold enrichment (6-mer frequency, TF over GST control) | 1.13 fold enrichment (6-mer frequency, TF over GST control) | 1.07 fold enrichment (6-mer frequency, TF over GST control) | 1.03 fold enrichment (6-mer frequency, TF over GST control) | 1.13 fold enrichment (6-mer frequency, TF over GST control) | 1.19 fold enrichment (6-mer frequency, TF over GST control) | 1.06 fold enrichment (6-mer frequency, TF over GST control) | 1.18 fold enrichment (6-mer frequency, TF over GST control) | 1.08 fold enrichment (6-mer frequency, TF over GST control) | 1.11 fold enrichment (6-mer frequency, TF over GST control) | 1.05 fold enrichment (6-mer frequency, TF over GST control) | 1.06 fold enrichment (6-mer frequency, TF over GST control) | 1.18 fold enrichment (6-mer frequency, TF over GST control) | 1.05 fold enrichment (6-mer frequency, TF over GST control) | 1.17 fold enrichment (6-mer frequency, TF over GST control) | 1.05 fold enrichment (6-mer frequency, TF over GST control) | 1.09 fold enrichment (6-mer frequency, TF over GST control) | 1.03 fold enrichment (6-mer frequency, TF over GST control) | 1.05 fold enrichment (6-mer frequency, TF over GST control)
CCCTGA | 1 fold enrichment (6-mer frequency, TF over GST control) | 1.18 fold enrichment (6-mer frequency, TF over GST control) | 1.05 fold enrichment (6-mer frequency, TF over GST control) | 1.04 fold enrichment (6-mer frequency, TF over GST control) | 1.06 fold enrichment (6-mer frequency, TF over GST control) |  | 1.03 fold enrichment (6-mer frequency, TF over GST control) | 1.1 fold enrichment (6-mer frequency, TF over GST control) | 1.12 fold enrichment (6-mer frequency, TF over GST control) | 1.04 fold enrichment (6-mer frequency, TF over GST control) | 1.07 fold enrichment (6-mer frequency, TF over GST control) | 1.05 fold enrichment (6-mer frequency, TF over GST control) | 1.09 fold enrichment (6-mer frequency, TF over GST control) |  | 1.04 fold enrichment (6-mer frequency, TF over GST control) | 1.02 fold enrichment (6-mer frequency, TF over GST control) | 1.06 fold enrichment (6-mer frequency, TF over GST control) | 1.01 fold enrichment (6-mer frequency, TF over GST control) | 1.05 fold enrichment (6-mer frequency, TF over GST control)
